# Results from PubChem BioAssay.
# Calls of active or inactive are those of the source.
# What was measured:
# [1] = binders of probe aFSTL3 on microarray, primary screen, stem cell growth factor project, biochemical, small-molecule microarray, fluorescence 635/667 (AID 1064); conditions: higher = more signal;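 note: measures binding of the biotinylated anti-FSTL3 antibody to printed compounds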
# [2] = binders from COS7 lysate, DM2A8 probe, primary screen, torsin A project, cell lysate, small-molecule microarray, fluorescence 635/667 (AID 1065); conditions: higher = more signal, COS7 lysate expressing mutant human TOR1A
# [3] = binders of probe aFGF2 on microarray, primary screen, stem cell growth factor project, biochemical, small-molecule microarray, fluorescence 635/667 (AID 1067); conditions: higher = more signal;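 note: measures binding of biotinylated aFGF2 protein to printed compounds on slides; z-score merges feature fluorescence and signal-to-noise across triplicate slides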
# [4] = binders of probe aFGF10 on microarray, primary screen, stem cell growth factor project, biochemical, small-molecule microarray, fluorescence 635/667 (AID 1071); conditions: higher = more signal;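 note: score merges 667 nm spot intensity and signal to noise from triplicate slides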
# [5] = biological target: Neurogenic locus notch homolog protein 2 (Homo sapiens) (UniProt Q04721); assay: Notch2 binders on small-molecule microarrays, primary screen, biochemical, small-molecule microarray, 635 nm fluorescence, stem cell growth factors (AID 1073); conditions: Notch2 binding, higher = more signal
# Chain of Neurogenic locus notch homolog protein 2 (Homo sapiens) (Q04721 whole entry, looked up, canonical isoform): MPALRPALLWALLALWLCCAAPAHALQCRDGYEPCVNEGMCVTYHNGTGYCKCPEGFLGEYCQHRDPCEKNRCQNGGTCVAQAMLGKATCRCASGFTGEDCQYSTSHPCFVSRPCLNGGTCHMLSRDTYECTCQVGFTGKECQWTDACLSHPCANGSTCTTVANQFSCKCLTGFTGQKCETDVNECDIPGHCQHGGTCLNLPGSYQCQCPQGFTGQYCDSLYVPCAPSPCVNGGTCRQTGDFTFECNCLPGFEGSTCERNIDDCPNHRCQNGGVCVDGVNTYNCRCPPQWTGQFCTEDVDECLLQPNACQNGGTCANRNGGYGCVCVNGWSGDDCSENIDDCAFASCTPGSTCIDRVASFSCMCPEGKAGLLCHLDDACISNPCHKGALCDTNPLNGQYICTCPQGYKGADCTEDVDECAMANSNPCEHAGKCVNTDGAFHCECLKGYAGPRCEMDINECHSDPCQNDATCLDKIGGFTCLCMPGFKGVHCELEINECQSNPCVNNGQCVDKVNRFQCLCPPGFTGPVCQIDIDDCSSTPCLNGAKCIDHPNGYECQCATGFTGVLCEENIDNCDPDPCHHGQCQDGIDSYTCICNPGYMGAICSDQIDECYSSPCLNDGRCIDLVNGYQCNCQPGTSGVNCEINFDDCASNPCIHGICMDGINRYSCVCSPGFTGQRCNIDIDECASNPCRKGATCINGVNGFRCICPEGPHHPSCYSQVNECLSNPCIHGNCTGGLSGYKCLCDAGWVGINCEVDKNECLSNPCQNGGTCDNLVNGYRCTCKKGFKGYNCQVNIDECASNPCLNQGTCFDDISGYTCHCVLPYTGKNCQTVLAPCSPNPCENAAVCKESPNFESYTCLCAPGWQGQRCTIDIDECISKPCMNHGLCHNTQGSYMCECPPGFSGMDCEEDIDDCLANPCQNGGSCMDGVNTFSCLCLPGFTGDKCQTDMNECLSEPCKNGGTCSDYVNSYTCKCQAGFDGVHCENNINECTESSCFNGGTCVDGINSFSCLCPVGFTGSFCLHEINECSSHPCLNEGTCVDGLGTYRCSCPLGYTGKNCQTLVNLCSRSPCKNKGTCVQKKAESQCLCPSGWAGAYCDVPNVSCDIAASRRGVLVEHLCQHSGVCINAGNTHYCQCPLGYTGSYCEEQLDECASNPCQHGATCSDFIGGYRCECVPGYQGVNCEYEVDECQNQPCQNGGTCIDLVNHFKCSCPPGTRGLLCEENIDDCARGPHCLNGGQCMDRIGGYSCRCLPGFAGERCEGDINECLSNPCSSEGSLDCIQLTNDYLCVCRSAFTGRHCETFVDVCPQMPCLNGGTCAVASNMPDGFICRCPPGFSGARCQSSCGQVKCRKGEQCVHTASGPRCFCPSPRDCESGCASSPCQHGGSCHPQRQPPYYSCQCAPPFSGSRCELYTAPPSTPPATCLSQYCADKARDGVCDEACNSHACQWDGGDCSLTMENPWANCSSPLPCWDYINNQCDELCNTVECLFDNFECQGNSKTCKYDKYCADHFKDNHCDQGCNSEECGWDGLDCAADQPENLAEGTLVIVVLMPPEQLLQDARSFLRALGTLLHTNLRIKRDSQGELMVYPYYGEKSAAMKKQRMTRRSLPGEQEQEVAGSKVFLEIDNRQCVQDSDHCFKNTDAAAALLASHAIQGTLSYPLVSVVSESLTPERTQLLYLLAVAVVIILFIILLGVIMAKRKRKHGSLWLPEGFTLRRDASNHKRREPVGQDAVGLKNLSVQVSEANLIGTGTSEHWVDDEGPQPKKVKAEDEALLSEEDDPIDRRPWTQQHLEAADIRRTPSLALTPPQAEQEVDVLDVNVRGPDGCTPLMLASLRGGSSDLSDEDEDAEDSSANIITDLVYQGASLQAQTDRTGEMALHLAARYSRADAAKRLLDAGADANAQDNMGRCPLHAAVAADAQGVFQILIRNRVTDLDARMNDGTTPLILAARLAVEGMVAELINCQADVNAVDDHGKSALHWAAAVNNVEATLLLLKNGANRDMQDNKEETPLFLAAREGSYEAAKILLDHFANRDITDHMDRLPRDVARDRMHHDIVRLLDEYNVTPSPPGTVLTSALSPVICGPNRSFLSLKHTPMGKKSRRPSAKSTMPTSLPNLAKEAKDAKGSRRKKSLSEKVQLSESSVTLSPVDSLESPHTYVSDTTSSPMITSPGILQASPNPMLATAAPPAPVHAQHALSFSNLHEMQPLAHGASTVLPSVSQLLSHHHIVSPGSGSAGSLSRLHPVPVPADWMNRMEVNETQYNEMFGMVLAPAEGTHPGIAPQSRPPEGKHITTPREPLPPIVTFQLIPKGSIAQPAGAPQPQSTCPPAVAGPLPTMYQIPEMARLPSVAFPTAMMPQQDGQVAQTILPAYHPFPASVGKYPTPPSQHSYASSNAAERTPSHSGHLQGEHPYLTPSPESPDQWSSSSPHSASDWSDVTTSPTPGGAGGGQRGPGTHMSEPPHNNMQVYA
# [6] = biological target: Pro-neuregulin-1, membrane-bound isoform (Homo sapiens) (UniProt Q02297); assay: NRG1 binders on small-molecule microarrays, primary screen, psychiatric disease protein project, biochemical, small-molecule microarray, fluorescence 635/667 (AID 1075); conditions: NRG1 binding, 635 nm fluorescence, higher = more signal;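 note: score combines 667 nm spot fluorescence with signal to noise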
# [7] = system: Neuregulin-1 EGF-like domain; assay: binders of neuregulin-1 EGF-like domain, primary screen, biochemical, small-molecule microarray, 635 nm fluorescence (AID 1081); conditions: small-molecule microarray binding, higher = more signal;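 note: binding of the protein to compounds printed on small-molecule microarray slides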
# [8] = FRG1 promoter luciferase signal modulators, primary screen, FRG1 inhibition for FSHD, cell-based, C2C12 myotubes, firefly/Renilla luciferase, luminescence (AID 1084); conditions: higher = more signal, called active from +8 up or from −8 down
# [9] = binders of probe aFST on microarray, primary screen, stem cell growth factor project, biochemical, small-molecule microarray, fluorescence 635/667 (AID 1086); conditions: higher = more signal;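 note: score merges 667 nm fluorescence with signal-to-noise of each printed compound spot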
# [10] = binders of probe aHhip on microarray, primary screen, stem cell growth factor project, biochemical, small-molecule microarray, fluorescence 635/667 (AID 1087); conditions: higher = more signal;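 note: score merges spot fluorescence at 667nm with spot signal to noise ratio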
# [11] = system: PRMT1 (protein arginine N-methyltransferase 1); assay: PRMT1 binders on small-molecule microarrays, primary screen, biochemical, small-molecule microarray, 635 nm fluorescence (AID 1088); conditions: small-molecule microarray binding, higher = more signal;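 note: binding of Prmt1 protein to compounds spotted on small-molecule microarray slides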
# [12] = yeast growth modulation, basal conditions, primary screen, YJM789 clinical isolate, OD600, 24 h (AID 1089);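 note: growth of clinical yeast isolate S. cerevisiae YJM 789 seeded 1000 cells per well; test concentration not given here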; conditions: S. cerevisiae YJM789 growth, higher = more signal, called active from +8 up or from −8 down
# [13] = fission yeast growth modulation, primary screen, strain 972, OD600, 24 h, no modulator (AID 1090);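 note: basal condition with compound alone and no growth modifier present; test concentration not given here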; conditions: S. pombe 972 growth, higher = more signal, called active from +8 up or from −8 down
# [14] = S. cerevisiae growth modulation with rapamycin, primary screen, strain BY4716, OD600, 96 h (AID 1091); conditions: higher = more signal, called active from +8 up or from −8 down; note: test concentration not given here
# [15] = biological target: Torsin-1A-interacting protein 2 (Homo sapiens) (UniProt Q8NFQ8); assay: LULL1 binders on small-molecule microarray, primary screen, cell lysate, human LULL1 lysate, 635/667 nm fluorescence (AID 1092); conditions: hLULL1 lysate binding, 635 nm fluorescence, higher = more signal;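 note: probe is lysate of COS7 cells overexpressing human LULL1; score merges per-feature 667 nm fluorescence with signal-to-noise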
# [16] = E. coli growth modulation, two-sided OD650, primary screen, E. coli filamentation project, strain DRC41, 24 h (AID 1093); conditions: OD650, 24 h, higher = more signal, called active from +8 up or from −8 down;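 note: MC1000 strain lacking acrAB efflux and sulA so SOS filamentation is blocked; test concentration not given here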
# [17] = small-molecule microarray binders of probe aLefty2, primary screen, biochemical, biotinylated probe, 635/667 nm fluorescence (AID 1094); conditions: higher = more signal;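 note: score merges spot fluorescence near 667 nm with spot signal-to-noise ratio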
# [18] = system: Noggin (protein binding on small-molecule microarray); assay: Noggin binders on small-molecule microarray, primary screen, biochemical, 635/667 nm fluorescence (AID 1095); conditions: 635 nm fluorescence, higher = more signal;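 note: score merges 667 nm feature fluorescence with signal to noise over triplicate slides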
# [19] = biological target: Neurogenic locus notch homolog protein 3 (Homo sapiens) (UniProt Q9UM47); assay: NOTCH3 binders on small-molecule microarray, primary screen, biochemical, 635/667 nm fluorescence (AID 1096); conditions: NOTCH3 binding, 635 nm fluorescence, higher = more signal
# Chain of Neurogenic locus notch homolog protein 3 (Homo sapiens) (Q9UM47 whole entry, looked up): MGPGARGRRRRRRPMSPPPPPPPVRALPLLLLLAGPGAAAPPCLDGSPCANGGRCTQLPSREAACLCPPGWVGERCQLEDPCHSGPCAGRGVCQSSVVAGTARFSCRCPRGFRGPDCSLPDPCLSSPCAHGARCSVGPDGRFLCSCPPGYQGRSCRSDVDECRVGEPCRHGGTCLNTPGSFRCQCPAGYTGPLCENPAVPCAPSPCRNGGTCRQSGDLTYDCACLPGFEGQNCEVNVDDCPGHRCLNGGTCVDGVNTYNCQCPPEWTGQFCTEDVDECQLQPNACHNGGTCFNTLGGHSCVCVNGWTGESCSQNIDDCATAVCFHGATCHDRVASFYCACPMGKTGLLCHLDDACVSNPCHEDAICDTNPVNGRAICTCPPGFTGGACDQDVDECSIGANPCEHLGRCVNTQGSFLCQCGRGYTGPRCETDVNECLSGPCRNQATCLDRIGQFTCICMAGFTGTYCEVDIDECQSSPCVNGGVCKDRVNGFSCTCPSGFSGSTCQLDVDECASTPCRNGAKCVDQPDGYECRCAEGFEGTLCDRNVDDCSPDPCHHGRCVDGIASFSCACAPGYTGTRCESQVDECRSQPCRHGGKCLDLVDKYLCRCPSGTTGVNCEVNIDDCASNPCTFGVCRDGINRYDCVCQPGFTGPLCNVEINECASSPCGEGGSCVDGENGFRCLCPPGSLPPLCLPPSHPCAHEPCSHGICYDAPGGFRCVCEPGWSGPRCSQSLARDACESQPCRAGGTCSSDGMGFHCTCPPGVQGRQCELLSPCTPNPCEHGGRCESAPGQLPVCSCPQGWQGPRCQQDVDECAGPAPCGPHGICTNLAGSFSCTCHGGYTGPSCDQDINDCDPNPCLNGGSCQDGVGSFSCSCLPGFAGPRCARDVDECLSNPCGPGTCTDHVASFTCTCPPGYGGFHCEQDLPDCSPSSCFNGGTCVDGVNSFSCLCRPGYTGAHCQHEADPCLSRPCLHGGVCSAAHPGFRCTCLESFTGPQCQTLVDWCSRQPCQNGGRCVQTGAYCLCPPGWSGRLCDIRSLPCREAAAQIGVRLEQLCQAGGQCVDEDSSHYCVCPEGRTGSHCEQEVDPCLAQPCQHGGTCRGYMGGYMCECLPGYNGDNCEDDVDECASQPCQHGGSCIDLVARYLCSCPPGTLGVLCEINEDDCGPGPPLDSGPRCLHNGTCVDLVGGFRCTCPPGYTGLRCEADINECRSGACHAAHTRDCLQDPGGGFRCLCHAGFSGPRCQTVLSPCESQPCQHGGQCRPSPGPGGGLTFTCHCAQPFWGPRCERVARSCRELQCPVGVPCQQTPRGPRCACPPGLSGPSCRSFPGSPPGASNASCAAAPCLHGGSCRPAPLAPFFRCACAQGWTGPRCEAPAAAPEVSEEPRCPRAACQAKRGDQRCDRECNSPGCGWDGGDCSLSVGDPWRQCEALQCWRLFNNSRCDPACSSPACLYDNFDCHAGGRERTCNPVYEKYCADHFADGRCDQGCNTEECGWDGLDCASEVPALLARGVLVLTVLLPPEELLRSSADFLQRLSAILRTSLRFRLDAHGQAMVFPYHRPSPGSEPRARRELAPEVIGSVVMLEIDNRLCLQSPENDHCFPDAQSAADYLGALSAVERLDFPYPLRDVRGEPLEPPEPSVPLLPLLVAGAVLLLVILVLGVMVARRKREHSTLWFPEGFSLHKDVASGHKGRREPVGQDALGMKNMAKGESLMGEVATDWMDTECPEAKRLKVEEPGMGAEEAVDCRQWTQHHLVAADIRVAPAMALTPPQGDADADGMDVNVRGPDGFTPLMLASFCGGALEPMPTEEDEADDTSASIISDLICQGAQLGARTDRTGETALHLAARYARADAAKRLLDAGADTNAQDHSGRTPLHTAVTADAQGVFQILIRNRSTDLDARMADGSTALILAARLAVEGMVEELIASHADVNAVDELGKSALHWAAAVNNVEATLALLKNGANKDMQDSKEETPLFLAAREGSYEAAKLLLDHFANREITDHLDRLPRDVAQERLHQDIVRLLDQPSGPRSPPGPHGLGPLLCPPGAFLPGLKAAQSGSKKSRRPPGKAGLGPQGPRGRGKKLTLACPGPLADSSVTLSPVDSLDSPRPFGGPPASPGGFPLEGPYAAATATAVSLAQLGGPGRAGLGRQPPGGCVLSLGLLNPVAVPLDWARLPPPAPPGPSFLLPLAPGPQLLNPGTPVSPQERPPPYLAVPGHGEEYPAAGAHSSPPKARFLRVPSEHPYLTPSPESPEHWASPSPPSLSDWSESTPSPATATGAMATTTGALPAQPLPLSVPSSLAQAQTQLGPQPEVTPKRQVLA
# [20] = small-molecule microarray binders of probe aEGFR, primary screen, biochemical, biotinylated probe, 635/667 nm fluorescence (AID 1097); conditions: higher = more signal;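 note: probe is a biotinylated anti-EGFR antibody binding compounds printed on slides; score combines fluorescence near 667 nm and signal to noise of each spot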
Structure (SMILES),composite z-score [1],composite z-score [2],composite z-score [3],composite z-score [4],composite z-score [5],composite z-score [6],composite z-score [7],z-score [8],composite z-score [9],composite z-score [10],composite z-score [11],z-score [12],z-score [13],z-score [14],composite z-score [15],z-score [16],composite z-score [17],composite z-score [18],composite z-score [19],composite z-score [20]
CCOC(=O)[C@H](Cc1ccccc1)NC(=O)CCC1CC(OC(=O)NCc2ccc3c(c2)OCO3)CC2(CCCC(COC(=O)NCCc3ccc(Cl)cc3)O2)O1 (stereo not given in full),-0.415,0.388,-0.114,0.351,0.832,0.107,0.918,-0.327 (inactive),-0.18,-0.0994,1.55,-1.93 (inactive),-0.616 (inactive),0.376 (inactive),1.78,-0.698 (inactive),-0.148,0.819,1.16,-0.081
CCOC(=O)[C@H](CC(C)C)NC(=O)CCC1CC(OC(=O)NCc2ccc3c(c2)OCO3)CC2(CCCC(COC(=O)NCc3ccccc3)O2)O1 (stereo not given in full),-0.542,0.01,-0.0667,0.536,0.375,0.929,1.12,1.61 (inactive),0.986,-0.0994,0.974,0.177 (inactive),1.12 (inactive),0.0835 (inactive),1.83,0.314 (inactive),-0.124,0.684,0.845,-0.0978
CCc1cc2c(nc1CC)CCN(CCC(C)=NOC(C)CN1CCCCc3nc(C)c(C)cc31)C2 (stereo not given),-0.154,1.24,-0.073,0.541,1.11,0.946,1.07,0.795 (inactive),0.544,-0.174,1.49,-0.379 (inactive),-16.2 (active),-0.755 (inactive),2.42,0.546 (inactive),0.0809,0.932,1.08,0.142
COC(=O)[C@H](C)NC(=O)CCC1CC(OC(=O)NCCc2ccc(F)cc2)CC2(CCCC(COC(=O)NCCOc3ccccc3)O2)O1 (stereo not given in full),-0.443,0.269,-0.0392,0.532,1.34,0.672,0.933,0.907 (inactive),0.238,-0.173,1.46,-0.233 (inactive),0.927 (inactive),1.12 (inactive),2.64,0.219 (inactive),-0.0073,0.724,1.06,-0.106
CC(=O)OC[C@H]1O[C@H](CC=NO[C@@H](C)c2cn([C@H](CO)Cc3ccccc3)nn2)C=C[C@@H]1OC(C)=O,-0.513,0.386,-0.104,0.649,0.804,1.24,0.732,0.386 (inactive),0.275,0.225,1.56,-0.283 (inactive),-0.359 (inactive),-0.346 (inactive),0.96,-0.477 (inactive),-0.0137,0.336,0.55,0.0035
C#CCCCON=C1C[C@@H](O)[C@@H](O)[C@@H]2[C@@H]3C(=O)N(C[C@@H]4CCCO4)C(=O)[C@@H]3CC[C@@H]12,-0.499,0.153,-0.0909,0.691,0.922,0.404,0.275,0.737 (inactive),-0.0371,0.0373,0.345,-0.281 (inactive),0.504 (inactive),-0.747 (inactive),0.379,0.133 (inactive),-0.119,0.595,0.752,-0.0436
CCOC(=O)CCN1C(=O)[C@H]2[C@H]3[C@H](O)[C@H](O)CC(=NNC(=O)OCc4ccccc4)[C@H]3CC[C@H]2C1=O,-0.594,1.05,-0.133,-0.884,-0.871,-1.03,-1.43,-0.695 (inactive),0.138,-0.0632,-0.0993,-0.756 (inactive),0.59 (inactive),-0.596 (inactive),-1.53,-0.287 (inactive),-0.0515,0.608,0.032,-0.103
C[C@@H]1CC[C@H]2C(=O)N3[C@@H](CC[C@@H](C)[C@@H]3c3ccc(Br)cc3)C(=O)N2[C@H]1c1ccc(Br)cc1,-0.241,0.318,-0.131,0.3,0.599,-0.0193,0.354,-0.469 (inactive),0.343,-0.173,-0.455,-0.275 (inactive),-4.1 (inactive),0.805 (inactive),0.241,-0.19 (inactive),-0.0865,0.259,0.305,-0.0987
COc1ccc2c(c1)O[C@@H](c1cccc(C(F)(F)F)c1)[C@H](O)C2=O,-0.609,-0.184,-0.131,0.452,0.242,0.0761,0.4,-0.682 (inactive),0.0335,-0.236,0.222,-3.42 (inactive),-6.34 (inactive),-0.489 (inactive),1.19,1.2 (inactive),-0.261,0.614,0.661,0.0251
CC(=O)OC[C@H]1O[C@H](CC=NO[C@@H](C)c2cc(-c3c(C)cc(C)cc3C)no2)C=C[C@@H]1OC(C)=O,-0.357,-0.264,-0.1,0.149,0.0166,-0.291,-0.736,1.03 (inactive),-0.122,-0.0994,-0.0654,0.208 (inactive),-0.0489 (inactive),0.523 (inactive),-0.382,-0.542 (inactive),-0.212,0.342,0.106,-0.0662
